According to the supplement of paper PMC10646978:
± gives the standard deviation.

Tests used:
Conditions in all cases: modulator concentration 10 µM
[1] = system: RAW-Dual (murine macrophage reporter line); experiment: NF-kB reporter (SEAP) activity fold change vs agonist alone; higher = enhanced NF-kB activity
Outline: (§1)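 RAW-Dual murine macrophage reporter cells were seeded at 50 000 per well in 384-well plates and pre-incubated 1 hour at 37 °C with compound pin-transferred to 10 μM final. After 1 hour, a PRR agonist was added and cells incubated overnight. Supernatant NF-κB (SEAP, QUANTI-Blue, 620 nm absorbance) and IRF (Lucia luciferase, QUANTI-Luc, luminescence) signals were divided by the mean agonist-only control on the same plate to give fold change. Two replicate plates were averaged, with errors by propagation.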

[2] = system: RAW-Dual (murine macrophage reporter line); experiment: IRF reporter (Lucia luciferase) activity fold change vs agonist alone; higher = enhanced IRF activity
Outline: as §1

[3] = system: RAW-Dual (murine macrophage reporter line); experiment: viability score (confluency relative to resting cells, overnight) (fraction); higher = more viable, active = viable (0.7 or more)
Outline: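 RAW-Dual macrophages in 384-well plates were incubated overnight with compound, final concentration 10 μM. Confluency images from IncuCyte were processed in IncuCyte software into two masks covering all imaged wells. The viability score is each well's confluency relative to resting cells, and a compound met the cutoff when both masks exceeded 70% of resting cells.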

[4] = agonist: CpG ODN 1826 0.5 ug/mL

SMILES	NF-kB reporter [1, 4]	NF-kB reporter ([1]; agonist: LPS 0.1 ug/mL)	NF-kB reporter ([1]; agonist: MPLA […])	IRF reporter ([2]; agonist: 3'3'-cGAMP 10 ug/mL)	IRF reporter ([2]; agonist: LPS 0.1 ug/mL)	IRF reporter ([2]; agonist: MPLA […])	viability score [3]
COc1ccc(CCN(C)CCCC(C#N)(c2ccc(OC)c(OC)c2)C(C)C)cc1OC.Cl (configuration not stated)	0.742 ± 0.21	1.02 ± 0.25	1.12 ± 0.082	0.572 ± 0.018	1.32 ± 0.26	1.27 ± 0.12	0.977 (active)
CS(=O)(=O)N1CCCCC1C(=O)N(CC1CCCO1)c1nc2c(F)cccc2s1 (configuration not stated)	0.814 ± 0.072	1.02 ± 0.1	0.773 ± 0.054	1.24 ± 0.078	1.19 ± 0.077	1.23 ± 0.16	0.966 (active)
CCn1c2ccccc2c2cc(CNCCc3ccc(OC)cc3)ccc21	0.369 ± 0.048	0.539 ± 0.068	1.24 ± 0.1	0.479 ± 0.11	0.556 ± 0.025	2.16 ± 0.28	0.0492 (inactive)
CCN1CCN(c2nc3c(c(=O)[nH]c(=O)n3C)n2CC(O)COc2cc(C)ccc2C(C)C)CC1 (configuration not stated)	1.18 ± 0.067	1.08 ± 0.086	1.2 ± 0.064	1.1 ± 0.061	1.38 ± 0.14	1.48 ± 0.31	0.956 (active)
CCCC(=O)Nc1ccc(N2CCOCC2)c(Cl)c1	1.09 ± 0.21	1.04 ± 0.098	0.964 ± 0.098	0.875 ± 0.026	1.28 ± 0.22	1.21 ± 0.12	1 (active)
Nc1ccn(C[C@@H](CO)OCP(=O)(O)O)c(=O)n1	1 ± 0.25	0.97 ± 0.057	0.961 ± 0.064	0.906 ± 0.03	1.3 ± 0.14	1.14 ± 0.16	1.01 (active)
Cc1cc(CNC(=O)CCc2ccc(S(C)(=O)=O)cc2)c(C)o1	1.24 ± 0.44	1.03 ± 0.084	1.04 ± 0.066	0.928 ± 0.046	0.97 ± 0.18	1 ± 0.11	0.999 (active)
COC(=O)C1=CN(CC2CCCO2)C=C(C(=O)OC)C1c1ccc(F)cc1 (configuration not stated)	1.06 ± 0.065	0.875 ± 0.069	1.22 ± 0.063	0.886 ± 0.062	0.95 ± 0.046	0.961 ± 0.13	0.996 (active)
CC#CC(=O)Nc1ccc(N2CCOCC2=O)c(C)c1	0.993 ± 0.062	1.01 ± 0.086	1.01 ± 0.092	0.961 ± 0.058	0.913 ± 0.084	0.865 ± 0.14	1.01 (active)
O=S(=O)(Nc1cccc2cccnc12)c1ccccc1	0.961 ± 0.13	0.597 ± 0.097	0.659 ± 0.053	1.04 ± 0.081	5.63 ± 1	1.32 ± 0.29	0.745 (active)
N#Cc1cc2c(nc1N1CC(Cn3nc(C4CC4)ccc3=O)C1)CCC2	1.44 ± 0.078	1.21 ± 0.099	1.63 ± 0.24	0.866 ± 0.12	1.03 ± 0.17	1.18 ± 0.34	0.946 (active)
COc1c(C)c2c(c(O)c1C/C=C(\C)CCC(=O)O)C(=O)OC2	0.602 ± 0.047	0.146 ± 0.007	0.352 ± 0.032	0.453 ± 0.03	1.13 ± 0.066	1.31 ± 0.11	0.587 (inactive)
Cl.Cl.Clc1ccc(Nc2nnc(Cc3ccncc3)c3ccccc23)cc1	1.04 ± 0.15	1 ± 0.24	1.14 ± 0.31	0.628 ± 0.021	1.12 ± 0.2	0.926 ± 0.14	0.979 (active)
O=C1CN(CCC2=CCCCC2)C2CS(=O)(=O)CC2N1c1ccc(Cl)cc1 (configuration not stated)	1.01 ± 0.12	1.07 ± 0.089	0.849 ± 0.071	0.786 ± 0.051	0.892 ± 0.078	1 ± 0.13	1.01 (active)
Cc1cc(CCNC(=O)c2nc3ccccc3s2)nn1C	1.1 ± 0.062	0.978 ± 0.12	0.978 ± 0.053	0.953 ± 0.052	1.02 ± 0.048	0.943 ± 0.29	1 (active)
CCCCn1c(CNC(=O)c2cccs2)nc2ccccc21	0.926 ± 0.077	0.98 ± 0.06	1.03 ± 0.061	1.03 ± 0.06	1.15 ± 0.093	0.921 ± 0.15	0.983 (active)
CC(C)(C)SCC(O)Cn1c2ccc(Br)cc2c2cc(Br)ccc21 (configuration not stated)	0.767 ± 0.06	0.846 ± 0.1	0.91 ± 0.098	0.844 ± 0.039	1.31 ± 0.079	1.4 ± 0.12	0.999 (active)
Cc1cc(OCC(=O)NC2CC(C)(C)NC(C)(C)C2)ccc1Br	0.843 ± 0.1	1.03 ± 0.079	1.05 ± 0.043	0.952 ± 0.041	1.1 ± 0.079	1.55 ± 0.19	0.976 (active)
O=C(Nc1ccc(S(=O)(=O)Nc2ccc(F)cc2)cc1)C(F)(F)F	0.992 ± 0.11	1.03 ± 0.069	0.93 ± 0.061	1.12 ± 0.027	1.37 ± 0.22	1.14 ± 0.098	1.01 (active)
Cc1cccc(NC(=O)Cc2c(C)nc(SCc3ccccc3F)[nH]c2=O)c1C	0.996 ± 0.059	1.13 ± 0.088	1.03 ± 0.081	0.938 ± 0.043	0.97 ± 0.081	0.937 ± 0.21	0.997 (active)
COc1cc(O)c(C(=O)Nc2nc(C(=O)NCCN(C(C)C)C(C)C)cs2)cc1OC.Cl.O.O.O	1.01 ± 0.098	0.966 ± 0.13	0.968 ± 0.022	0.96 ± 0.064	1 ± 0.11	1.05 ± 0.18	0.997 (active)
CCN(CC)C(=O)/C(C#N)=C/c1cc(O)c(O)c([N+](=O)[O-])c1	1.23 ± 0.23	1.08 ± 0.45	0.864 ± 0.055	0.905 ± 0.035	1.22 ± 0.43	1.11 ± 0.095	0.992 (active)
CC(=O)Oc1ccc2occ(C(=O)c3cccs3)c2c1	0.844 ± 0.099	0.964 ± 0.13	1.19 ± 0.14	0.836 ± 0.039	1.17 ± 0.074	1.26 ± 0.18	1.02 (active)
Cc1cc(OC2CN(C(=O)Cn3nnc4ccccc43)C2)cc(=O)n1C1CC1	1.14 ± 0.08	1.05 ± 0.11	1.02 ± 0.044	0.97 ± 0.044	0.99 ± 0.07	0.973 ± 0.15	0.997 (active)
COC1(C)CCC2OC2(C)CCC2C1CC2(C)C (configuration not stated)	1.31 ± 0.31	1.06 ± 0.053	1.04 ± 0.12	1.03 ± 0.041	1.28 ± 0.15	1.17 ± 0.13	0.87 (active)
CCCCCCCCCCCC(CC1OC(=O)C1CCCCCC)OC(=O)C(CC(C)C)NC=O (configuration not stated)	1.55 ± 0.37	1.04 ± 0.092	0.364 ± 0.07	0.475 ± 0.023	1.61 ± 0.19	0.197 ± 0.065	0.943 (active)
